# From PubChem BioAssay
# Pf Dd2 inh – P. falciparum Dd2 growth inhibitors, primary screen, SYBR Green fluorescence, single dose replicates; 72 h; stronger effect = lower value; activity change, % at 10 µM; actives 2.3% (n = 94,000); in the data active means activity change below about -80%; inconclusive means no clear call, values can overlap the other calls
# T cruzi growth-1 – T. cruzi intracellular proliferation inhibitors, primary screen, cell-based, beta-gal Tulahuen parasites, NIH3T3 host, luminescence; AID 624255, 2012; T. cruzi beta-gal in NIH3T3, GalScreen luminescence, 90 h; actives 5.9% (n = 77,000); inhibition, % at 8.34 µM;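 active means mean inhibition above about 93%, with at least 55% of replicates each passing it, limit read from the data, passing the limit was not always enough; inconclusive means only one of those two conditions holds; inactive means neither condition holds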
# C diff HTS – C. difficile growth inhibitors, primary screen, HTS. Clostridium difficile clinical isolate growth, OD600, 24 h; stronger effect = lower value. growth activity, negative = inhibition, % at 16 µg/mL (by protocol). actives 0.25% (n = 86,000). AID 1259249, 2017;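 active means mean growth activity at or below -80% and every replicate also at or below -80%; inconclusive means mean at or below -80% but some replicate above -80%; inactive means mean growth activity above -80%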;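 further: 0% = DMSO wells and -100% = levofloxacin 16 µg/mL wells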
# T cruzi growth-2 – T. cruzi intracellular proliferation inhibitors, confirmation, cell-based, NIH3T3 host, beta-gal parasite, luminescence, cherry-pick; shares compounds with T cruzi growth-1; T. cruzi beta-gal in NIH3T3, GalScreen luminescence, 90 h; inhibition, % at 8.35 µM; actives 72% (n = 5,600);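 active means mean replicate inhibition above about 95% and at least 55% of replicates individually reaching it, limit read from the data; inconclusive means only one of the two criteria is met; inactive means neither criterion is met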
# T cruzi growth-3 – inhibitors of intracellular T. cruzi replication, confirmation, NIH3T3 host cells, beta-gal parasites, cherry-pick, set 2 | shares compounds with T cruzi growth-1 | T. cruzi beta-gal in NIH3T3, GalScreen luminescence, 90 h | inhibition, % at 2.09 µM | actives 21% (n = 5,600) | AID 651740, 2012;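 active means mean inhibition above about 95%, with at least 55% of replicates also reaching it, limit read from the data; inconclusive means meets just one of the two conditions; inactive means meets neither condition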;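 further: plate controls were neutral control median for no effect and positive control median for full effect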
# NIH3T3 tox – cytotoxicity in mouse NIH/3T3 fibroblasts, confirmation, cytotoxicity control for T. cruzi proliferation inhibitor project, cell-based, cherry-pick, single point; shares compounds with T cruzi growth-1; NIH/3T3 viability, CellTiter-Glo ATP luminescence, 90 h; cytotoxicity (signal decrease), % at 8.35 µM; actives 14% (n = 5,600);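 active means mean signal decrease across replicates above about 35% based on untreated-well scatter, with enough replicates individually passing, limit read from the data; inconclusive means no rule stated though some were filed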;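 further: 0% = median of neutral control wells and 100% = median of positive control wells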
# NIH3T3 tox 2 – NIH/3T3 fibroblast cytotoxicity, confirmation, cytotoxicity control, cell-based, cherry-pick, single point, set 2 | shares compounds with T cruzi growth-1 | NIH/3T3 viability, CellTiter-Glo ATP luminescence, 90 h | inhibition, % at 24.9 µM | actives 56% (n = 5,600) | AID 651744, 2012;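 active means mean loss of cell viability signal at or above a set limit, and enough replicates individually reaching it; inconclusive means meets only the mean limit or only the replicate share; inactive means meets neither condition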;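 further: 0% = median of neutral control wells and 100% = median of positive control wells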
# * marks the source's active call; other numbers are inactive results; ? = inconclusive; · = no result given; ! = a repeat was not active. This is a sample that favours compounds with a hit; in the whole collection about 6.8% have one here.
SMILES,Pf Dd2 inh,T cruzi growth-1,C diff HTS,T cruzi growth-2,T cruzi growth-3,NIH3T3 tox,NIH3T3 tox 2
C[C@@H]1CN([C@@H](C)CO)C(=O)c2cc(NC(=O)NC3CCCCC3)ccc2O[C@@H]1CN(C)Cc1ccc(Cl)c(Cl)c1,20.0,?,5.1,96.8*,9.7,28.2,27.2
COCC(=O)N(C)C[C@@H]1Oc2cc(C3=CCCCC3)ccc2S(=O)(=O)N([C@H](C)CO)C[C@H]1C,14.2,9.7,4.3,·,·,·,·
O=C(C1CCCC1)N1CC2(C1)[C@@H](c1ccccc1)[C@@H](CO)N2C(=O)c1cccnc1,24.8,·,-3.2,·,·,·,·
CO[C@@H]1CN(C)C(=O)c2cc(NC(=O)Nc3ccc(Cl)cc3)ccc2OC[C@H](C)N(C(=O)Nc2c(C)noc2C)C[C@H]1C,-7.4,-2.3,-9.2,·,·,·,·
O=C(Nc1ccc(Cl)c(Cl)c1)N[C@@H]1CC[C@H](CCn2cc(C3CCCC3)nn2)O[C@@H]1CO,-59.0,·,-16.3,·,·,·,·
COc1cccc(-c2ccc([C@H]3[C@@H](CO)N4CCCCN(C(=O)NC(C)C)C[C@@H]34)cc2)c1,24.7,104.8*,-21.7,101.0*,41.1,11.1,3.4
C[C@@H]1CCCCO[C@@H](CN(C)S(=O)(=O)c2ccccc2)[C@@H](C)CN([C@@H](C)CO)C(=O)c2cc(NC(=O)Nc3ccccc3)ccc2O1,-74.8,29.6,·,·,·,·,·
CO[C@@H]1CN(C)C(=O)c2ccc(NS(=O)(=O)C3CCCCC3)cc2OC[C@@H](C)NC[C@@H]1C,-54.1,-2.8,·,·,·,·,·
COc1ccc(S(=O)(=O)Nc2ccc3c(c2)C(=O)N([C@@H](C)CO)C[C@@H](C)[C@H](CN(C)CC2CC2)OCCCC[C@H](C)O3)cc1,-40.8,17.1,-5.8,·,·,·,·
C[C@@H]1CN([C@@H](C)CO)C(=O)c2cc(NS(=O)(=O)c3ccc(F)cc3)ccc2O[C@@H]1CN(C)S(=O)(=O)c1ccc(Cl)cc1,13.8,92.2*,-0.2,109.7*,48.9,22.5,46.4*
C[C@@H]1CN([C@H](C)CO)C(=O)c2cc(C3=CCCC3)cnc2O[C@H]1CN(C)C(=O)C1CCOCC1,9.6,·,1.6,·,·,·,·
C[C@@H]1CCCCO[C@@H](CN(C)CC2CC2)[C@H](C)CN([C@@H](C)CO)C(=O)c2cc(NC(=O)Nc3ccc4c(c3)OCO4)ccc2O1,-52.4,10.2,5.0,·,·,·,·
C[C@@H]1CCCCO[C@@H](CN(C)C(=O)c2ccccc2)[C@H](C)CN([C@@H](C)CO)C(=O)c2cc(NC(=O)Nc3ccc(C(F)(F)F)cc3)ccc2O1,-15.6,102.2*,3.1,105.2*,107.8*,-7.8,-5.7
C[C@@H]1CN([C@H](C)CO)C(=O)c2cccc(NC(=O)C3CC3)c2O[C@H]1CN(C)Cc1ccc(-c2ccccc2)cc1,-77.4,64.2,19.7,·,·,·,·
C[C@@H]1CCCCO[C@@H](CN(C)C(=O)NC2CCCCC2)[C@H](C)CN([C@@H](C)CO)C(=O)c2cc(NS(=O)(=O)c3ccc(Cl)cc3)ccc2O1,-7.0,93.0,0.5,·,·,·,·
C[C@@H]1CN([C@@H](C)CO)C(=O)c2cccc(NC(=O)C3CCCCC3)c2O[C@H]1CN(C)S(=O)(=O)c1ccccc1,-52.2,39.0,-0.3,·,·,·,·
O=C(Nc1ccccc1F)N1CCCCN2[C@H](CO)[C@@H](c3ccc(C4=CCCC4)cc3)[C@@H]2C1,9.3,78.8,5.7,·,·,·,·
CCCC#Cc1ccc2c(c1)O[C@H](CN(C)Cc1ccc3c(c1)OCO3)[C@@H](C)CN([C@H](C)CO)S2(=O)=O,·,100.7*,19.3,98.1*,92.0,25.6,106.0*
C[C@@H]1CN([C@@H](C)CO)C(=O)Cc2cc(NC(=O)C3CCCCC3)ccc2O[C@@H]1CN(C)C,-8.2,16.5,-1.5,·,·,·,·
CC(C)NC(=O)N(C)C[C@@H]1Oc2cc(C#Cc3cccc(F)c3)ccc2S(=O)(=O)N([C@@H](C)CO)C[C@@H]1C,-72.8,91.7,-12.3,·,·,·,·
COc1ccc(NC(=O)N(C)C[C@H]2OCCCC[C@@H](C)Oc3ccc(N(C)C)cc3C(=O)N([C@H](C)CO)C[C@@H]2C)cc1,10.1,105.2*!,-2.6,53.4,10.9,20.9,34.0*
CCCNC(=O)N1C[C@H](C)[C@H](OC)CN(C)C(=O)c2ccc(NC(C)=O)cc2OC[C@H]1C,-36.4,-45.9,·,·,·,·,·
COc1ccc(-c2ccc3c(c2)O[C@@H](CN(C)Cc2ccccc2C(=O)O)[C@H](C)CN([C@@H](C)CO)S3(=O)=O)cc1,-64.9,10.5,-7.6,·,·,·,·
CC(=O)NC[C@H]1[C@@H](c2ccccc2)[C@H](CO)N1C(=O)Cc1cccnc1,-13.4,66.2,-5.7,·,·,·,·
COCCN(C[C@H]1N[C@H](CO)[C@@H]1c1ccc(-c2cccc(F)c2)cc1)C(C)=O,-10.4,86.6,-3.5,·,·,·,·
SMILES,Pf Dd2 inh,T cruzi growth-1,C diff HTS,T cruzi growth-2,T cruzi growth-3,NIH3T3 tox,NIH3T3 tox 2
Cc1nn(C)cc1NC(=O)C[C@@H]1CC[C@H]2[C@@H](COc3ccc(NC(=O)C4CCC4)cc3C(=O)N2C)O1,3.6,4.8,-2.9,·,·,·,·
C[C@@H]1CN([C@@H](C)CO)C(=O)c2cc(C#Cc3ccccc3F)cnc2O[C@@H]1CN(C)S(C)(=O)=O,-8.5,63.9,·,·,·,·,·
C[C@H](O)C#Cc1ccc2c(c1)O[C@H](CN(C)Cc1cccnc1)[C@H](C)CN([C@@H](C)CO)S2(=O)=O,6.6,·,-4.7,·,·,·,·
COc1ccc(-c2ccc([C@@H]3[C@H](CO)N4CCCCN(C(=O)c5ccc6c(c5)OCO6)C[C@@H]34)cc2)cc1,-31.8,108.3*,-1.1,?,58.0,21.3,104.2*
C[C@H](CO)N1C[C@H](C)[C@H](CN(C)Cc2ccc(Oc3ccccc3)cc2)Oc2ccc(NC(=O)Nc3ccc(F)cc3)cc2C1=O,-13.3,108.8*,71.5,98.4*,62.0,24.5,103.5*
COc1ccc2c3c([nH]c2c1)[C@@H](CO)N(C(=O)Nc1ccc(F)cc1)CC31CCN(S(=O)(=O)c2ccc(C)cc2)CC1,-71.2,·,-1.2,·,·,·,·
Cn1cnc(S(=O)(=O)N2CCCCN3[C@H](CO)[C@@H](c4ccc(-c5cccc(F)c5)cc4)[C@@H]3C2)c1,41.4,103.4*,-8.9,103.6*,0.7,21.7,64.1*
C[C@@H]1CCCCO[C@@H](CN(C)C(=O)Nc2ccc3c(c2)OCO3)[C@H](C)CN([C@H](C)CO)C(=O)c2cc(NC(=O)Cc3ccccc3)ccc2O1,-60.2,81.9,3.0,·,·,·,·
O=C(C[C@@H]1CC[C@@H]2[C@H](COC[C@@H](O)CN2Cc2cccc(Cl)c2)O1)Nc1nccs1,-42.3,71.5,-1.9,·,·,·,·
C[C@H](CO)N1C[C@H](C)[C@H](CN(C)C(=O)c2ccncc2)Oc2cc(C#CC3CC3)ccc2S1(=O)=O,-48.5,103.1*,-5.8,92.5,74.1,0.4,27.7*
